High-throughput results deposited in PubChem BioAssay by several laboratories.
SUMO Mot1 rescue: blocks SUMOylation pathway, rescuing yeast Mot1-301 growth; S. cerevisiae Mot1-301 growth rescue, ATP luminescence, 38.5C; percent above DMSO median, 100 means doubled; growth rescue, % at 18.8 µM; actives 1% (n = 320,000); AID 2716;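 active = every valid replicate shows activation above 250% relative to neutral control wells; inactive = the rest, any valid replicate at or below 250%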;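 note: OY570 slx delta 5 strain wells were the positive control but not used for scaling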
PKA-R1A activ: activates the PKA-R1A holoenzyme complex; PKA-R1A dissociation, Cy5-IP20 fluorescence polarization; scaled: DMSO 0%, 113 µM cGMP 100%; activation, % at 11.4 µM; actives 0.083% (n = 340,000); AID 504707;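 active = percent activation above the mean of all tested compounds plus 3 SD, cut at about 19% in these data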;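 note: higher means more PKAc released from R1A so a rise in polarization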
PKA-R2B act: activators of human PKA-R2B complex. P22694+P31323. PKA-R2B holoenzyme dissociation, Cy5-IP20 fluorescence polarization; R2B truncated from residue 108, S112A mutant; 0% DMSO only, 100% 113 µM cGMP. activation, % at 11.4 µM. actives 0.079% (n = 340,000). AID 504700;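 active = activation above a cutoff set at the mean over all compounds plus 3 SD, cut at about 18% in these data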;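 note: higher means more holoenzyme dissociation and a rise in polarization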
Target sequence (P31323 whole entry, looked up, other chains not shown, the tested form may be a part): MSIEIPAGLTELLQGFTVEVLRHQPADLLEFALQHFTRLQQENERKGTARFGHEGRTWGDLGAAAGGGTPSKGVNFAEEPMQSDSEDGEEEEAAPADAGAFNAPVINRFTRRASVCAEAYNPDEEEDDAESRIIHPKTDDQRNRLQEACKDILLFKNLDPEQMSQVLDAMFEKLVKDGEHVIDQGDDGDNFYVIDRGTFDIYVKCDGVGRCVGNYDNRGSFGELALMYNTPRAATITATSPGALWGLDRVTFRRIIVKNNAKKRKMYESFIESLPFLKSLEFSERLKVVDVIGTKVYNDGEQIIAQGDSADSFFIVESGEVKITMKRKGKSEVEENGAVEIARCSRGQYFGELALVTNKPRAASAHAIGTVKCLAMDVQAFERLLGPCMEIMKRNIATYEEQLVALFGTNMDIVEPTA
MsrA act: activators of bovine methionine sulfoxide reductase A; actives 0.3% (n = 360,000); purified bovine MsrA, absorbance read-out; activation, % at 10.6 µM; in the data active = activation above about 7.5%;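 note: 0% = vehicle and 100% = reference activator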
MsrA inh: inhibits bovine methionine sulfoxide reductase A. purified bovine MsrA, absorbance read-out. inhibition, % at 15.5 µM. actives 0.75% (n = 360,000). AID 651718;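 note: 0% = vehicle wells with enzyme and 100% = reference inhibitor wells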
MsrA conf: bovine MsrA inhibition, confirmed | shares compounds with MsrA inh | purified bovine MsrA, absorbance read-out | inhibition, % at 15.5 µM | actives 41% (n = 2,300);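 note: coupled to thioredoxin reductase with NADPH and selenocystamine and DMSO as substrate; 0% = vehicle only and 100% = full effect of reference inhibitor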
Active calls of the source: *. Compounds with a hit are over-represented: about 2% of the library has one in this group of screens. Cut-off read from the data, not from the text of the source, unless noted: active = inhibition above about 4.5%; inactive = the rest.

`C[C@H](CO)N1C[C@H](C)[C@H](CN(C)C(=O)Nc2cccc(F)c2)Oc2cc(Br)ccc2S1(=O)=O` gave MsrA inh -1.
For Cc1cc(NC(=O)Cc2c(C)[nH]c3ccccc23)ccc1Oc1cccnc1 the results were MsrA inh 1.
Screening COc1ccc(/C(O)=C(\C#N)c2nc3ccccc3n2C)cc1OC returned SUMO Mot1 rescue 70, PKA-R1A activ -5, PKA-R2B act 2, MsrA act -6, MsrA inh 6.9* and MsrA conf 6.0*.
`Cc1cc(N2CCCC2)c(C)cc1C=O` gave SUMO Mot1 rescue 0, PKA-R1A activ 1, PKA-R2B act 1, MsrA act -2, MsrA inh 5.1* and MsrA conf 2.
For CCN(c1ccccc1C)S(=O)(=O)c1nnc(NC(=O)c2ccco2)s1 the results were SUMO Mot1 rescue -2, PKA-R1A activ 9, PKA-R2B act 0, MsrA act -3 and MsrA inh 3.
`COc1ccc(NC(=O)/C=C/c2ccc(Br)o2)cn1` gave SUMO Mot1 rescue 4, PKA-R1A activ 7, PKA-R2B act 3, MsrA act -7, MsrA inh 5.3* and MsrA conf 2.
Screening COC(=O)[C@]12C[C@H](CC(=O)N3CCCCC3)C(=O)N(Cc3ccccc3)C1=C[C@H](C(C)C)O[C@@H]2C1CC1 returned MsrA inh 0.
`CCOc1ccc(N(CC(=O)NC2CCCCC2C)S(=O)(=O)c2c(C)noc2C)cc1` (stereo not given) gave SUMO Mot1 rescue 174, PKA-R1A activ 3, PKA-R2B act -5, MsrA act -3 and MsrA inh 1.
C=CCNc1nc2c(c(=O)[nH]c(=O)n2C)n1CCOc1ccccc1 was read as SUMO Mot1 rescue 354, PKA-R1A activ 0, PKA-R2B act -9, MsrA act 3 and MsrA inh 0.
For O=C1c2ccccc2C(=O)c2c1oc(C(F)(F)F)c2C(=O)c1ccccc1 the results were SUMO Mot1 rescue -53, PKA-R1A activ -12, PKA-R2B act -10, MsrA act 2, MsrA inh 51* and MsrA conf 58*.
For O=C(NCC1CC1)c1cc([N+](=O)[O-])cc([N+](=O)[O-])c1 the results were SUMO Mot1 rescue -12, PKA-R1A activ 7, PKA-R2B act -14, MsrA act 4, MsrA inh 8.5* and MsrA conf 7.1*.
Screening CCCCOC(=O)C1CN(c2ccccc2)N=C1C(=O)OCC (stereo not given) returned SUMO Mot1 rescue 9, PKA-R1A activ -11, PKA-R2B act 3, MsrA act 0, MsrA inh 53* and MsrA conf 2.
Screening CC(=O)OC[C@@H]1CN(Cc2ccccc2)C[C@H](n2cnc3c(NC4CC4)ncnc32)O1 returned MsrA act -4 and MsrA inh 1.
Screening COc1cc(N2CCCC2)ccc1C=O returned SUMO Mot1 rescue -21, PKA-R1A activ 6, PKA-R2B act -1, MsrA act -9, MsrA inh 6.8* and MsrA conf 3.
Screening Cn1cnc([N+](=O)[O-])c1Sc1nnc(-c2ccccc2)c(-c2ccccc2)n1 returned MsrA inh 1.
For N#C/C(=C\C=C\c1ccccc1)C(=O)NCc1cccnc1 the results were SUMO Mot1 rescue 4, PKA-R1A activ -1, PKA-R2B act -8, MsrA act -4, MsrA inh 7.6* and MsrA conf 6.8*.
Cc1ccc(Cl)cc1NC(=O)C[n+]1ccc(Cc2ccc([N+](=O)[O-])cc2)cc1 was read as SUMO Mot1 rescue -7, PKA-R1A activ -9, PKA-R2B act -6, MsrA act -3, MsrA inh 6.6* and MsrA conf 1.
Screening COc1ccc2nc(NC(=S)N(C)C)sc2c1 returned SUMO Mot1 rescue -21, PKA-R1A activ -3, PKA-R2B act -7, MsrA act -3, MsrA inh 6.3* and MsrA conf 4.
`COC(=O)c1cc2c(s1)-c1ccccc1OC2` gave SUMO Mot1 rescue -8, PKA-R1A activ 8, PKA-R2B act 3, MsrA act -1 and MsrA inh 2.
